In all, about 340,000 compounds went through this assay and about 6,200 (1.8%) were called active. About 10% were inconclusive and are not listed. Calls come from the whole dose curve; as a rule, active = well fitted activation curve with a large enough effect; inconclusive = small, poorly fitted or top-dose-only effect; inactive = no such curve, though single readings can be large or run the other way. The full list was thinned out, with actives kept by preference.
Assay: A quantitative high throughput screen for small molecules that induce DNA re-replication in SW480 colon adenocarcinoma cells. For re-replication activation: % of control where 0% means no effect. Note: nearly all actives have a fitted effect of over 55% in size.
Conditions: Hoechst DNA content imaging, 48 h; series mostly up to 46.1 µM
Procedure, shortened: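 Quantitative HTS format with DMSO vehicle controls; 48 hr drug incubation at 37 C, then 40 min Hoechst staining and scanning imager measurement at 405 nm excitation.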
Potency is the fitted concentration of half-maximal effect.

Potency, inactive:
Cc1ccc(COC(=O)CN2C(=O)NC3(CCCC3)C2=O)cc1
COc1ccc(/C=C/C(=O)OCC(=O)N2CCN(S(=O)(=O)c3ccc(C)cc3C)CC2)cc1OC
O=C(NNc1nc(N2CCCC2)nc(N2CCCC2)n1)c1ccccc1
CCOC(=O)C1CCCN(C(=O)c2ccc(C)c(S(=O)(=O)N3CCCCC3)c2)C1 (stereo not given)
COc1cc(OC)cc(C(=O)NCC(=O)N2CCCCCCC2)c1
COc1ccccc1CC(=O)Nc1ccc(F)cc1F
O=C(Cc1ccc(Cl)cc1)c1ccccc1
Cc1noc(C)c1NC(=O)Nc1ccc2c(c1)C(=O)N([C@H](C)CO)C[C@H](C)[C@@H](CN(C)C(=O)Nc1ccc(C(F)(F)F)cc1)O2
COC(=O)c1ccc(C)c(NC(=O)Cn2c(C)csc2=O)c1
O=C(O)C1C2C=CC(O2)C1C(=O)Nc1ccccn1 (stereo not given)
CN(C)CCNC(=O)c1[nH]nc2c1CCc1ccccc1-2
COc1cccc2c1C(=O)c1c(O)c3c(c(O)c1C2=O)CC(O)(C(C)=NNC(=O)c1ccc(Cl)c(Cl)c1)CC3OC1CC(N)C(O)C(C)O1 (stereo not given)
Cc1ccsc1C(=O)OCC(=O)NCCc1ccccc1
C[C@@H]1CN([C@@H](C)CO)C(=O)c2cc(NC(=O)C3CC3)ccc2O[C@H]1CN(C)C
O=C(/C=C/c1ccc(N2CCOCC2)cc1)c1ccccc1
CCOC(=O)N(Cc1ccccc1)C1CC1
Cc1noc(C)c1NC(=O)Nc1cccc2c1O[C@H](CN(C)C(=O)Nc1ccccc1)[C@@H](C)CN([C@H](C)CO)C2=O
CN(C)C(CNC(=O)c1cc2ccccc2o1)c1ccccc1 (stereo not given)
Cc1ccccc1-c1nc(C#N)c(NCc2ccco2)o1
CCc1nc(SCC(=O)NNC(=O)c2ccc(C)cc2)c2ccccc2n1
CCOC(=O)c1ccc(NC(=O)c2cccnc2)cc1
C[C@H](CO)N1C[C@H](C)[C@@H](CN(C)Cc2ccc(-c3ccccc3)cc2)Oc2ccc(NC(=O)Cn3cnnn3)cc2C1=O
O=C(OCCOc1ccccc1F)c1cc(S(=O)(=O)N2CCOCC2)ccc1F
Cc1cc(C)c([N+](=O)[O-])cc1-c1ccc(/C=N/NC(=O)c2nonc2N)o1
CCOc1cc(C(=O)N(Cc2ccccc2)c2ccc(C)cc2)ccc1OCC(=O)N1CCOCC1
Nc1c(C(=O)NCc2ccccc2)sc2nc3c(cc12)C(=O)CCC3
COC(=O)Cc1c(-c2[nH]c3ccccc3c2CC(=O)OC)[nH]c2ccccc12
Cc1ccc(S(=O)(=O)/N=C(/Nc2ccc3[nH]c(=O)[nH]c3c2)c2ccccc2)cc1
Cc1ccc(N(C(=O)c2snc(C(N)=O)c2N)C(C(=O)NCC2CCCO2)c2c[nH]c3ccccc23)cc1 (stereo not given)
CC(=O)Oc1ccccc1C1=NN(C(C)=O)C(c2ccccc2)C1 (stereo not given)
CC(=O)N1CCc2ccc(N)cc21
Cc1ccc(-c2csc(C(C#N)=C(O)CN3CCN(C(=O)c4ccco4)CC3)n2)cc1
O=C(COC(=O)/C=C/c1ccc(Br)o1)Nc1cccc(S(=O)(=O)N2CCOCC2)c1
COCCN(C(=O)CSCc1ccc(C)cc1)c1c(N)n(CC(C)C)c(=O)[nH]c1=O
CC(C)Sc1nnc([C@H](Cc2ccccc2)NC(=O)OC(C)(C)C)o1
Cc1cn(COC/C=C/c2ccccc2)c(=O)[nH]c1=O
Cc1cc(OCCCC(=O)Nc2cc(S(=O)(=O)N3CCOCC3)ccc2N2CCOCC2)ccc1Cl
COc1ccccc1C(=O)OCC(=O)Nc1cccc(S(=O)(=O)NC2=NCCCCC2)c1
COc1cc(OC)c(/C=N/NC(=O)c2ccc([N+](=O)[O-])cc2)cc1Br
Cc1ccc(C(=O)COc2cccc(NC(=O)c3ccco3)c2)cc1
C=CC[C@H](CC(=O)NCCO)C(=O)N[C@@H](COC(=O)[C@@H](CC=C)Cc1ccc(F)cc1)Cc1c[nH]c2ccccc12
CC(C(=O)NC1CCCC1)N(c1ccc(Oc2ccccc2)cc1)S(C)(=O)=O (stereo not given)
COc1cc(Cl)c(C)cc1NC(=O)CSc1nnc(CN2CCCC2)o1
CC1CCCCC1NCC(=O)Nc1ccccc1C(=O)Nc1ccccc1 (stereo not given)
O=C(CN1C(=O)c2ccc([N+](=O)[O-])cc2C1=O)Nc1nnc(C2CC2)s1
NS(=O)(=O)c1ccc(CCNC(=O)c2ccc(Cl)c(S(=O)(=O)N3CCCCCC3)c2)cc1
COc1ccc(C(=O)N(C)Cc2ccc(OC)c(OC)c2OC)cc1S(=O)(=O)N1CCOCC1
N#CCc1ccc(OC(=O)c2cccnc2)cc1
COc1ccc(C2NCCCC2c2ccccc2)cc1 (stereo not given)
C[C@H](CO)N1C[C@H](C)[C@H](CN(C)CC2CC2)Oc2ccc(NC(=O)CCN3CCOCC3)cc2C1=O
O=C(NCC1CCCO1)c1cc2c([nH]c3ccccc32)c(-c2ccc(F)cc2)n1 (stereo not given)

Potency, active:
O=C(N/N=C\c1cc2c(cc1Cl)OCO2)c1ccc(Br)s1 7.31 µM
COc1ccc(OC)c(NC(=O)c2sc3nc(C)cc(C)c3c2N)c1 9.2 µM
Cc1cc(C)nc(S/C=C/C(=O)c2ccccc2)n1 4.61 µM
Oc1ccc(CNc2ccccc2O)cc1 20.6 µM
CCn1nc(NC(=O)c2ccco2)c2cc3ccc(C)cc3nc21 9.2 µM
CC1(C)Cc2c(C#N)c(SCc3nc4ccccc4[nH]3)nc(N3CCOCC3)c2CO1 12.6 µM
CCN1CCC2(CC1)N=C(c1ccc(F)cc1)C(=S)N2C(=O)c1ccc(C)cc1 20.6 µM
Cc1ccc(/C=N/NC(=O)c2sccc2OCc2ccc(F)cc2)cc1 16.4 µM
CC(C)(C)c1ccc(C(=O)NCCn2c(N)c(C#N)c3nc4ccccc4nc32)cc1 20.6 µM
CN(C)c1ccc(Nc2c3c4c(cccc4n(C)c2=O)C(=O)c2ccccc2-3)cc1 7.31 µM
Oc1ccc(Br)cc1/C=N/Nc1ccccn1 9.2 µM
Cc1cccc(N(C)C(=O)c2cc3c(=O)[nH]c4ccc(C)cc4c3s2)c1 9.2 µM

re-replication activation, inactive:
COc1ccc(S(=O)(=O)N(C)C[C@H]2Oc3ccc(NS(=O)(=O)c4cccs4)cc3CC(=O)N([C@H](C)CO)C[C@H]2C)cc1 -2.46% [at 9.22 µM]
C=CC(COCc1ccccc1)N(CC(=O)OC)S(=O)(=O)c1cc(Br)ccc1OC (stereo not given) 4.23% [at 9.22 µM]
